# Test results taken from the supplement of paper PMC6522484.
# ± gives the standard deviation of the averaged measurements.
# How the values were obtained:
# DLD1 [1] = assay: cell viability (CellTiter-Glo) relative to plate median (fraction of plate median); higher = more viable cells; conditions: 10 µM, treatment time 24 h
# How it was run: (§1)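 Reporter and viability luminescence were measured in colorectal cancer cells stably carrying lentiviral TCF/Wnt firefly luciferase reporters. The cells were exposed to kinase inhibitor library compounds at a final 10 µM for 24 h, starting 24 h after seeding in 384-well plates. Each well was normalised to the plate median (webcellHTS2, additive, no log transformation), and two independent replicates were averaged.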
# HCT116 [2] = assay: as above; conditions: 10 µM; treatment time 24 h; reporter: TCF4/Wnt
# How it was run: as §1
# SW480 [3] = assay: as above; conditions: 10 µM; treatment time 24 h; reporter: 7TFP
# How it was run: as §1
# DLD1 [4] = assay: TCF/Wnt firefly luciferase reporter signal relative to plate median (fraction of plate median); higher = higher Wnt reporter signal; conditions: 10 µM, treatment time 24 h
# How it was run: as §1
# HCT116 [5] = assay: as above; conditions: 10 µM; treatment time 24 h; reporter: TCF4/Wnt
# How it was run: as §1
# SW480 [6] = assay: as above; conditions: 10 µM; treatment time 24 h; reporter: 7TFP
# How it was run: as §1
# DLD1 [7] = assay: cell viability (CellTiter-Glo) relative to plate median (fraction of plate median); higher = more viable cells; conditions: 5 µM; treatment time 24 h; reporter: 7TFP
# How it was run: (§2)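 Colorectal cancer cell lines stably carrying lentiviral TCF/Wnt firefly luciferase reporters (7TFP or TCF4/Wnt) were plated in 384-well plates and, 24 h later, given library compounds at a final 5 µM for 24 h. Firefly luciferase or CellTiterGlo luminescence was read on parallel plates with a Tecan F500 reader. Each well's signal was normalised to the plate median in webcellHTS2 (additive, without log transformation). Values are the mean of two independent replicates.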
# HCT116 [8] = assay: as above; conditions: 5 µM; treatment time 24 h; reporter: TCF4/Wnt
# How it was run: as §2
# SW480 [9] = assay: as above; conditions: 5 µM; treatment time 24 h; reporter: 7TFP
# How it was run: as §2
# DLD1 [10] = assay: TCF/Wnt firefly luciferase reporter signal relative to plate median (fraction of plate median); higher = higher Wnt reporter signal; conditions: 5 µM; treatment time 24 h; reporter: 7TFP
# How it was run: as §2
# SW480 [11] = assay: as above; conditions: 5 µM; treatment time 24 h; reporter: 7TFP
# How it was run: as §2
smiles,measurement,setting,value
Cc1ccccc1-n1c(Cn2cnc3c(N)ncnc32)nc2cccc(C)c2c1=O,cell viability,DLD1 [1]; reporter: 7TFP,1.05 ± 0.05
same,cell viability,DLD1 [1]; reporter: TCF4/Wnt,0.964 ± 0.029
same,cell viability,HCT116 [2],1.19 ± 0.064
same,cell viability,SW480 [3],0.947 ± 0.027
same,TCF/Wnt firefly luciferase reporter signal,DLD1 [4]; reporter: 7TFP,1.02 ± 0.021
same,TCF/Wnt firefly luciferase reporter signal,DLD1 [4]; reporter: TCF4/Wnt,0.941 ± 0.027
same,TCF/Wnt firefly luciferase reporter signal,HCT116 [5],1.18 ± 0.057
same,TCF/Wnt firefly luciferase reporter signal,SW480 [6],0.9485 ± 0.005
CC[N+]1(C)CCCC(OC(=O)C(O)(c2ccccc2)c2ccccc2)C1 (stereo unspecified),cell viability,DLD1 [7],0.945 ± 0.0014
same,cell viability,HCT116 [8],0.949 ± 0.087
same,cell viability,SW480 [9],0.933 ± 0.091
same,TCF/Wnt firefly luciferase reporter signal,DLD1 [10],0.857 ± 0.0071
same,TCF/Wnt firefly luciferase reporter signal,SW480 [11],0.958 ± 0.06
OC1CCCCC1N1CCC(c2ccccc2)CC1 (stereo unspecified),cell viability,DLD1 [7],0.98 ± 0.0042
same,cell viability,HCT116 [8],0.922 ± 0.069
same,cell viability,SW480 [9],1.04 ± 0.021
same,TCF/Wnt firefly luciferase reporter signal,DLD1 [10],0.867 ± 0.1
same,TCF/Wnt firefly luciferase reporter signal,SW480 [11],0.92 ± 0.022
COc1cc2c(cc1OC)[C@@]13CCN4CC5=CCO[C@H]6CC(=O)N2[C@H]1[C@H]6[C@H]5C[C@H]43,cell viability,DLD1 [7],1.06 ± 0.05
same,cell viability,HCT116 [8],1 ± 0.097
same,cell viability,SW480 [9],1.04 ± 0.035
same,TCF/Wnt firefly luciferase reporter signal,DLD1 [10],0.876 ± 0.096
same,TCF/Wnt firefly luciferase reporter signal,SW480 [11],0.974 ± 0.031
CC(C)(C)c1cc(C=C(C#N)C#N)cc(Br)c1O,cell viability,DLD1 [1]; reporter: 7TFP,0.79 ± 0.03
same,cell viability,DLD1 [1]; reporter: TCF4/Wnt,0.804 ± 0.18
same,cell viability,HCT116 [2],0.966 ± 0.16
same,cell viability,SW480 [3],0.91 ± 0.035
same,TCF/Wnt firefly luciferase reporter signal,DLD1 [4]; reporter: 7TFP,1.2 ± 0.092
same,TCF/Wnt firefly luciferase reporter signal,DLD1 [4]; reporter: TCF4/Wnt,1.07 ± 0.18
same,TCF/Wnt firefly luciferase reporter signal,HCT116 [5],1.38 ± 0.25
same,TCF/Wnt firefly luciferase reporter signal,SW480 [6],1.3 ± 0.11
CNC(Cc1c[nH]c2ccccc12)C(=O)O (stereo unspecified),cell viability,DLD1 [7],1.06 ± 0.11
same,cell viability,HCT116 [8],0.975 ± 0.0057
same,cell viability,SW480 [9],1 ± 0.011
same,TCF/Wnt firefly luciferase reporter signal,DLD1 [10],1.03 ± 0.13
same,TCF/Wnt firefly luciferase reporter signal,SW480 [11],0.98 ± 0.13
COc1cc2c(cc1-c1cc3cc4ccoc4cc3oc1=O)OCO2,cell viability,DLD1 [7],0.964 ± 0.03
same,cell viability,HCT116 [8],0.949 ± 0.054
same,cell viability,SW480 [9],0.93 ± 0.059
same,TCF/Wnt firefly luciferase reporter signal,DLD1 [10],0.973 ± 0.017
same,TCF/Wnt firefly luciferase reporter signal,SW480 [11],0.9445 ± 0.0021
O=C1CCCN1CC#CCN1CCCC1,cell viability,DLD1 [7],1.07 ± 0.092
same,cell viability,HCT116 [8],1.11 ± 0.028
same,cell viability,SW480 [9],1.05 ± 0.042
same,TCF/Wnt firefly luciferase reporter signal,DLD1 [10],1.01 ± 0.032
same,TCF/Wnt firefly luciferase reporter signal,SW480 [11],0.8175 ± 0.0035
COc1cccc(C=O)c1OC,cell viability,DLD1 [7],1.01 ± 0.022
same,cell viability,HCT116 [8],1.1 ± 0.15
same,cell viability,SW480 [9],1 ± 0.043
same,TCF/Wnt firefly luciferase reporter signal,DLD1 [10],1.03 ± 0.073
same,TCF/Wnt firefly luciferase reporter signal,SW480 [11],0.914 ± 0.088
CC(C)c1ccc2c(c1O)CC[C@H]1C3=C(CC[C@]21C)C(=O)OC3,cell viability,DLD1 [7],1.1 ± 0.042
same,cell viability,HCT116 [8],1.1 ± 0.099
same,cell viability,SW480 [9],1.09
same,TCF/Wnt firefly luciferase reporter signal,DLD1 [10],1.04 ± 0.19
same,TCF/Wnt firefly luciferase reporter signal,SW480 [11],1.06
CC[C@@H](C(=O)[C@@H](C)[C@@H](O)[C@H](C)[C@@H]1O[C@@H]([C@@H](CC)C(=O)O)CC[C@@H]1C)[C@H]1O[C@]2(C=C[C@@H](O)[C@]3(CC[C@@](C)([C@H]4CC[C@](O)(CC)[C@H](C)O4)O3)O2)[C@H](C)C[C@@H]1C,cell viability,DLD1 [7],0.948 ± 0.14
same,cell viability,HCT116 [8],0.978 ± 0.073
same,cell viability,SW480 [9],1.07 ± 0.05
same,TCF/Wnt firefly luciferase reporter signal,DLD1 [10],0.783 ± 0.11
same,TCF/Wnt firefly luciferase reporter signal,SW480 [11],0.897 ± 0.089
C[C@@H]1CC[C@]2(NC1)O[C@H]1C[C@H]3[C@@H]4CC=C5C[C@@H](O)CC[C@]5(C)[C@H]4CC[C@]3(C)[C@H]1[C@@H]2C,cell viability,DLD1 [7],0.943 ± 0.011
same,cell viability,HCT116 [8],0.904 ± 0.035
same,cell viability,SW480 [9],0.957 ± 0.044
same,TCF/Wnt firefly luciferase reporter signal,DLD1 [10],0.963 ± 0.037
same,TCF/Wnt firefly luciferase reporter signal,SW480 [11],0.978 ± 0.016
